Assay outcomes as filed in PubChem.
Sampled rows, rich in hits. Any-hit rate of the full collection: about 3.4%.
PG9 Ab binder = binders of HIV-1 gp120 antibody PG9, primary screen, biochemical, TR-FRET; TR-FRET gp120-PG9 antibody binding; inhibition, % at 6.7 µM; HIV-1 gp120 / PG9 antibody interaction; hit rate 0.43% among 360,000; in the data active = inhibition above about 8.5%
HSP90 refold inh = HSP90 inhibitors, primary screen, cell lysate, luminescence. Rabbit reticulocyte lysate, luciferase refolding luminescence, 3 h. inhibition, % at 5.6 µM. hit rate 0.91% among 290,000. AID 1789, 2009;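 active = inhibition above the screen-wide mean plus 3 SD, computed separately per campaign, cut at about 16% in these data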;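 note: 0% = DMSO wells and 100% = 60 µM geldanamycin wells; inhibitors lower the luminescence because luciferase stays unfolded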
AI-2 QS modul = Vibrio harveyi AI-2 quorum sensing modulators, primary screen, JMH597 strain, luminescence/OD600 ratio | activity change, % at 7.5 µM | hit rate 0.4% among 300,000 | Vibrio harveyi JMH597 AI-2 luminescence/OD600 ratio, 9 h; hits give low values; strain lacks LuxN and CqsS sensors; 0 = neutral-control median; in the data active = activity change below about -75%, passing the limit was not always enough;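 note: luminescence divided by OD600 gain over 9 h not by final OD600 alone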
SMARCA2 activ = SMARCA2 (BRM) function activators, primary screen, cell-based, luminescence, high throughput | hit rate 1% among 370,000 | activation, % at 9.1 µM | MG213 cells, MMTV-luciferase reporter, dexamethasone, overnight; in the data active = activation above about 7.8%;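 note: 0% = vehicle wells and 100% = reference activator wells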
FXN GAA850 act = FXN promoter activators, primary screen, cell-based, luciferase luminescence, HEK293 lucGAA850. activation, % at 6 µM. HEK293 lucGAA850 FXN promoter luciferase reporter, 24 h; percent of 10 µM SAHA response. hit rate 0.56% among 360,000. AID 540364, 2011;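 active = activation above the average of all compounds screened plus 3 SD, cutoff fixed separately per campaign, cut at about 7.5% in these data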;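 note: 0% = DMSO wells and 100% = 10 µM SAHA wells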
HSF1 inh = HSF1 inhibitors in luciferase reporter cells, primary screen, cell-based, NIH3T3, luminescence; activity change, negative = inhibition, % at 7.5 µM (by protocol); NIH3T3-HGL HSE-luciferase, MG132-induced, luminescence 8 h; hits give low values; hit rate 0.77% among 300,000;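 active = more than half of replicate wells show activity change below -50%, luminescence cut by over half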;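 note: luciferase reports HSF-1 transcriptional activity via heat shock element; 0% = median of DMSO wells and -100% = zero luminescence signal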
PG9 binder conf = binders of anti-gp120 antibody PG9, confirmation, biochemical, TR-FRET; shares compounds with PG9 Ab binder; TR-FRET PG9 antibody binding; inhibition, % at 6.7 µM; hit rate 90% among 1,500; in the data active = inhibition above about 9%
PGV04 counter = binders of control antibody PGV04, counter-screen for PG9 antibody binder project, biochemical, TR-FRET, distinct HIV envelope site | shares compounds with PG9 Ab binder | TR-FRET PGV04 antibody-gp120 binding | inhibition, % at 6.7 µM | hit rate 95% among 1,500; in the data active = inhibition above about 9.5%
* marks the source's active call; other numbers are inactive results; . = not tested or not shown.

SMILES	PG9 Ab binder	HSP90 refold inh	AI-2 QS modul	SMARCA2 activ	FXN GAA850 act	HSF1 inh	PG9 binder conf	PGV04 counter
COc1ccc(C(C(=O)NC2CCCC2)N2CCc3ccccc32)cc1 (configuration not stated)	12*	0	-3	-1	-2	9	25*	34*
CCOc1cc(OCC)cc(C(=O)NCc2ccco2)c1	8.9*	0	15	-2	-1	-2	5	6
O=C(Nc1ccon1)c1sc2cc(F)ccc2c1Cl	15*	0	.	5	3	.	24*	46*
COc1ccc(N(CC(=O)N2CCN(C)CC2)S(=O)(=O)c2ccccc2)cc1	0	4	9	7	1	-11	.	.
COCCC1CCCCN1C(=O)c1cccc(OC2CCN(S(C)(=O)=O)CC2)c1 (configuration not stated)	1	-7	24	1	1	-3	.	.
CCOc1ccc(-n2c(SCC(=O)NCc3ccco3)nc3ccccc3c2=O)cc1	17*	3	23	-4	-1	11	45*	53*
Cc1ccc(C(=O)Nc2cccc3ccccc23)cc1	-1	-2	0	1	3	20	.	.
O=C(O)COc1ccccc1/C=N/NC(=O)CSc1nc2ccccc2s1	1	7	21	-3	-2	4	.	.
Cc1ccc(-c2nn(-c3ccccc3)cc2C(=O)OCC(=O)Nc2ncc(Cl)cc2Cl)cc1	20*	-2	20	-1	3	-7	12*	27*
O=C(N[C@@H](Cc1cccnc1)C(=O)N1CCC[C@H]1C(=O)NC1CCCC1)C1CC1	-1	.	.	0	.	.	.	.
Cc1ccc(NC(=S)NNC(=O)CSc2nc3sc4c(c3c(=O)n2-c2ccccc2)CCCC4)cc1	.	.	.	1	.	.	.	.
CCSc1nnc(NC(=O)CCCOc2ccc(C)cc2)s1	21*	-2	16	-1	0	-3	13*	49*
O=C(Nc1ccccc1)c1ccc(-c2ccc(F)cc2)s1	19*	-1	20	0	2	2	20*	28*
COc1ccc(-c2cccc3c4c([nH]c23)[C@@H]2C[C@H]3[C@@H](C(=O)N2CC4)[C@H](C)ON3C)cc1	0	.	.	-5	.	.	.	.
Cc1nc(N2CCC(C)CC2)c2c(C)c(C(=O)Nc3ccc(C(F)(F)F)cc3)sc2n1	42*	0	10	-3	0	3	8	11*
C[C@@H]1O[C@@H](n2c3ccc(Cl)cc3c3ccc4c5cc(Cl)ccc5[nH]c4c32)[C@H](O)[C@H](O)[C@H]1O	.	.	.	-4	.	.	.	.
Cc1ccc(OCCC(=O)OCC(=O)N2CC(=O)Nc3ccccc32)cc1	-1	.	.	1	-1	.	.	.
CC(C)c1ccc(-c2c(C#N)c(N)nc(SCC(=O)N3CCCCCC3)c2C#N)cc1	83*	2	28	-1	.	2	89*	92*
CCOC(=O)C1=CCN(S(=O)(=O)c2ccc(Br)cc2)C1c1cccc(Cl)c1 (configuration not stated)	-1	.	.	1	.	.	.	.
CC(C)(C)c1cccc(N/C(=C\C(=O)c2ccccc2)c2ccccc2)c1	0	.	.	-1	.	.	.	.
COc1ccc2oc(C(=O)OCC(=O)N3CCC(C)CC3)c(C)c2c1	0	-3	18	-2	3	0	.	.
COc1cc(NC(=O)c2ccc(Cl)cc2Cl)ccc1-c1cc2ccccc2oc1=O	12*	-7	36	2	0	-5	23*	33*
CCCCCNC(=O)C(c1ccncc1)n1c(=O)c(-c2ccco2)nc2ccccc21 (configuration not stated)	9.1*	.	.	-6	.	.	4	5
CSc1ccc(C#N)cc1NC(=O)c1ccc(Cl)cc1Cl	11*	-3	16	3	-2	-6	19*	24*
N#Cc1ccc(OCC(=O)N[C@@H](Cc2ccccc2)c2nc3ccccc3[nH]2)cc1	0	.	.	-2	.	.	.	.
SMILES	PG9 Ab binder	HSP90 refold inh	AI-2 QS modul	SMARCA2 activ	FXN GAA850 act	HSF1 inh	PG9 binder conf	PGV04 counter
COc1cccc(C2/C(=C(\O)c3ccc4c(c3)OCCO4)C(=O)C(=O)N2Cc2cccnc2)c1 (configuration not stated)	23*	0	-2	-1	-2	4	30*	35*
N=C1C(c2nc3ccccc3c(=O)[nH]2)=C(O)CN1c1ccccc1	.	4	.	.	.	.	.	.
CCC(=O)c1cn(CC(=O)Nc2cccc(C)c2)c2ccccc12	25*	2	-7	0	0	0	16*	23*
Cc1sc2nc(SCC(=O)NCc3ccco3)n(CCc3ccccc3)c(=O)c2c1C	28*	5	6	0	-2	2	30*	34*
CC(=O)c1ccc(-c2ccccc2C2=CC(=O)CC(C)(C)C2=O)cc1	-3	.	.	-4	.	.	.	.
COc1ccc(-c2nsc(SCC(=O)Nc3cc(C)on3)n2)cc1	42*	0	2	2	-3	-6	41*	55*
COc1ccc(-c2ccc(NC(=O)c3ccc(Br)o3)cc2)nn1	14*	.	33	5	2	16	13*	24*
CCOC(=O)c1sc(NC(=O)CSc2nnnn2-c2ccccc2)nc1C	-1	-2	7	3	0	-5	.	.
COc1cccc(/C=C2\CC3(OC(=O)c4ccccc4)CCCN2C3)c1 (configuration not stated)	.	.	.	-1	.	.	.	.
CN(c1ccc(NC(=O)Cc2cn(C)c3ccccc23)cc1)c1ccccn1	-1	.	.	-1	.	.	.	.
C#CCNC(=O)C[C@@H]1C(=O)N2CCCC3=C2[C@@]1(C(=O)OC)CCCC3	.	.	.	-2	.	.	.	.
COC(=O)[C@]12C[C@H](CC(=O)N3CCCCC3)C(=O)N(CCC3=CCCCC3)C1=C[C@H](COCc1ccccc1)O[C@@H]2C	0	.	.	-4	.	.	.	.
CCOC(=O)N/N=C/c1c(C)nn(-c2cccc(C(F)(F)F)c2)c1Cl	-1	2	19	-2	-1	-2	.	.
COc1ccccc1C(=O)COC(=O)c1cc(=O)[nH]c2ccccc12	5	.	-13	1	1	10	.	.
CC(Sc1ccc2ccccc2n1)C(=O)O (configuration not stated)	50*	7	-4	4	2	-4	53*	59*
